# According to PubChem BioAssay AID504850 (National Center for Advancing Translational Sciences (NCATS), 2011):
# About 1,200 (52%) of roughly 2,300 compounds were called active. Another 34% or so got no clear call; they are omitted. The call rests on the fitted dose curve; in most records, active means well fitted inhibition curve with a large enough effect; inconclusive means small, poorly fitted or top-dose-only effect, or effect the other way; inactive means no such curve, though single readings can be large or run the other way. The set was probably picked from earlier hits. Some of the results follow.
# Assay: Confirmation screen for delayed death inhibitors of the malarial parasite plastid, 48 hour incubation; further: nearly all actives have a fitted effect of over 65% in size
# Details: P. falciparum-infected erythrocytes, luciferase growth; series mostly up to 28.7 µM
# Summary of the method: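 Erythrocytes infected with luciferase-expressing P. falciparum (2% hematocrit, 0.1% parasitemia) incubated with compounds 48 hours at 37 C, 5% CO2, in RPMI/Albumax. Growth inhibition scored as reduced luminescence after detection reagent.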
# Potency means the concentration at half of the fitted maximal effect.
row,SMILES,Potency
1,O=C(COc1cc2oc(=O)c3c(c2cc1Cl)CCC3)NCC(O)c1ccccc1 (stereo unspecified),11.2 µM (active)
2,Cn1nccc1C(=O)N1CCc2c([nH]c3ccccc23)C1c1ccc(F)cc1 (stereo unspecified),7.94 µM (active)
3,C(=N\N(c1ccccc1)c1ccccc1)/c1ccccn1,inactive
4,Cc1cccc(C2Nc3ccccc3C(=O)N2c2ccccc2)n1 (stereo unspecified),inactive
5,Cn1c(CCN2CCCC2)nc2cc(NS(=O)(=O)c3ccc(Cl)cc3)ccc21,11.2 µM (active)
6,CCC1CCCCN1CCCNC(=O)Cn1c(=O)c2cccn2c2cccnc21 (stereo unspecified),inactive
7,COc1ccccc1NC(=O)c1ccc(S(=O)(=O)NCc2ccco2)cc1,inactive
8,CC(=O)N1CCCN(C(=O)c2cc(COc3c(F)cccc3F)on2)CC1,inactive
9,COC(=O)[C@@H]1C[C@]2(OC(=O)c3ccccc3)C=CC(=O)C[C@@H]2N1C(=O)OCc1ccccc1,14.1 µM (active)
10,Cc1onc(-c2c(F)cccc2Cl)c1-c1nnc(-c2ccc(C(F)(F)F)cc2)o1,5.62 µM (active)
11,Cc1cc(NC(=O)COC(=O)c2ccccc2S(=O)(=O)N(C)c2ccccc2)no1,8.91 µM (active)
12,COc1ccc(CCn2c(C(C)C)nc3c(c(=O)c4ccccc4n3C)c2=O)cc1,11.2 µM (active)
13,CC1(C)CC(=O)C2=C(C1)OC1=C(C(=O)CC(C)(C)C1)C2c1ccc(O)cc1O,7.08 µM (active)
14,CCC(=O)N1CCN(c2ccc(NC(=O)c3ccc([N+](=O)[O-])o3)cc2Cl)CC1,12.6 µM (active)
15,Cc1ccc(-n2c(-c3ccc(Cl)cc3)c[n+]3c2CCC3)cc1,0.355 µM (active)
16,O=C(/C=C/c1ccccc1)/C=C/c1ccccc1,11.2 µM (active)
17,CCOC(=O)C1=C(NC(=S)NC(=O)c2ccccc2)c2ccccc2CC1(C)CC (stereo unspecified),11.2 µM (active)
18,CC(=O)Nc1ccc(Nc2nnc(-c3ccc(C)c(S(=O)(=O)NCC4CCCO4)c3)c3ccccc23)cc1 (stereo unspecified),inactive
19,COc1nc(NC(=O)c2ccc(F)cc2)nc(OC)c1-c1ccccc1,12.6 µM (active)
20,COc1ccc(C(=O)N2CCN(S(=O)(=O)c3ccc(C)cc3C)CC2)cc1OC,12.6 µM (active)
21,COc1ccc(C(c2c(C)n(C)n(-c3ccccc3)c2=O)c2c(C)n(C)n(-c3ccccc3)c2=O)cc1,14.1 µM (active)
22,N#Cc1cccc(NC(=O)Cn2c3[n+](c4ccc(C(F)(F)F)cc42)CCCCC3)c1,4.47 µM (active)
23,O=C(N[C@@H](Cc1ccccc1)C(=O)CCl)OCc1ccccc1,inactive

row,SMILES,Potency
1,CCCSc1ccc(-c2nn(-c3ccccc3)cc2/C=C(/C#N)C(=O)NCCCOC)cc1,5.62 µM (active)
2,Cc1cc(=O)n2nc(N3CCC(C(=O)NCCc4ccc(Cl)cc4)CC3)sc2n1,12.6 µM (active)
3,CCC1CCCCN1CCCNC(=O)CNC(=O)c1nn(-c2ccc(OC)c(Cl)c2)c(=O)c2ccccc12 (stereo unspecified),11.2 µM (active)
4,Cc1nn(Cc2ccccc2Cl)c(C)c1C(=O)Nc1nnc(C2CC2)s1,11.2 µM (active)
5,CN1CCN(c2ncnc3c2c(-c2ccccc2)cn3-c2ccc(F)cc2)CC1,11.2 µM (active)
6,Cn1c(CCN2CCCC2)nc2cc(NS(=O)(=O)c3ccccc3)ccc21,3.55 µM (active)
7,O=C(CSc1c2c(nc3ccc(Cl)cc13)CCCC2)NCCCN1CCOCC1,12.6 µM (active)
8,Cc1ccc(-n2c(Cl)c(Cl)nc(Cl)c2=O)cc1,12.6 µM (active)
9,CCC1S/C(=N/N=C/c2ccco2)N(Cc2ccccc2)C1=O (stereo unspecified),14.1 µM (active)
10,COc1cccc(COC(=O)C2CC(=O)N(Cc3ccco3)C2)c1OC (stereo unspecified),inactive
11,Cc1ccc(-n2nnnc2Sc2nc([N+](=O)[O-])nn2C)cc1C,3.55 µM (active)
12,COc1ccccc1Nc1nnc(SCC(=O)Nc2nc(-c3ccc(F)cc3)cs2)s1,11.2 µM (active)
13,CC(C)C[C@H](NC(=O)c1nc[nH]c1C(=O)N(C)Cc1ccccc1)C(=O)OC(C)(C)C,11.2 µM (active)
14,CC(C)(C)Nc1nc(Cl)nc(NC2CCCCC2)n1,14.1 µM (active)
15,Nc1nc(SCC(=O)NCC2CCCO2)[nH]c(=O)c1NC(=O)c1ccc(F)c(F)c1 (stereo unspecified),12.6 µM (active)
16,O=C(CSc1nnc(-c2ccco2)o1)N1c2ccccc2CCc2ccccc21,10 µM (active)
17,Cc1ccc(S(=O)(=O)N(CC(=O)NCc2ccco2)c2ccccc2C)cc1,12.6 µM (active)
18,COc1ccc(C(=O)NCC(=O)N/N=C(C)\C=C\c2ccccc2)cc1OC,inactive
19,CSc1ccccc1OCc1cc(C(=O)N(C)CCc2c(C)n[nH]c2C)no1,12.6 µM (active)
20,CC(C)(C)c1ccc(C(=O)Nc2sc3c(c2C(=O)O)CCC3)cc1,11.2 µM (active)
21,O=C(Nc1ccc2c(c1)CCCN2C(=O)c1ccco1)c1cc([N+](=O)[O-])ccc1Cl,12.6 µM (active)
22,Cc1cc(C)cc(CC(Cc2nc3ccccc3[nH]2)c2nc3ccccc3[nH]2)c1 (stereo unspecified),2.24 µM (active)
23,CC(C)C[C@H](NC(=O)c1[nH]cnc1C(=O)N[C@@H](C)C(=O)OC(C)(C)C)C(=O)OC(C)(C)C,7.08 µM (active)

row,SMILES,Potency
1,Cc1ccc(NC(=O)COc2ccccc2C#N)cc1S(=O)(=O)N1CCCCCC1,14.1 µM (active)
2,Cc1ccc(-c2csc3nc[nH]c(=O)c23)cc1,inactive
3,O=C1CN(C(=O)c2ccc(Cl)c(S(=O)(=O)N3CCc4ccccc43)c2)c2ccccc2N1,12.6 µM (active)
4,O=C(NCc1cccc(Cl)c1)C1CCC(=O)N(CC2CCCCC2)C1 (stereo unspecified),14.1 µM (active)
5,Cc1sc(NC(=O)c2c(F)cccc2F)nc1-c1ccccc1,inactive
6,CC(=O)/C(C#N)=C1\NC(=O)C(Cc2cc(Cl)ccc2Cl)S1 (stereo unspecified),14.1 µM (active)
7,COc1cc(/C=C/C(=O)NC(=O)c2ccccc2O)ccc1OC(C)=O,10 µM (active)
8,O=C(C#Cc1ccccc1)Nc1cccc(F)c1,7.94 µM (active)
9,O=C(Nc1cccc([N+](=O)[O-])c1)c1ccc2nsnc2c1,inactive
10,COc1cc(/C=C/C(=O)OCC(=O)Nc2c(C)n(C)n(-c3ccccc3)c2=O)cc(OC)c1OC,inactive
11,Fc1cccc(CNc2ncnc3ccc(-c4ccc5c(c4)OCO5)cc23)c1,10 µM (active)
12,CC(Oc1ccc(Br)cc1)C(=O)N1CCN(c2ccccn2)CC1 (stereo unspecified),15.8 µM (active)
13,CSCCC(NC(=O)c1ccccc1Cl)C(=O)N1CCN(C(c2ccccc2)c2ccccc2)CC1 (stereo unspecified),3.98 µM (active)
14,CC(Oc1ccccc1F)C(=O)Nc1ccc2ccccc2c1 (stereo unspecified),inactive
15,CCN1CCCC1CNC(=O)CS(=O)(=O)Cc1nc(-c2ccccc2C)oc1C (stereo unspecified),11.2 µM (active)
16,Clc1cccc(CN2CCc3c([nH]c4ccccc34)C2)c1,12.6 µM (active)
17,CN1C(=O)C(C)(C)c2cc(S(=O)(=O)NCC3CCC(C(=O)NCc4ccc(F)cc4)CC3)ccc21 (stereo unspecified),15.8 µM (active)
18,O=C(Cn1c(=O)c(=O)n(Cc2ccccc2)c2ccc(Cl)cc21)Nc1cccc(F)c1,15.8 µM (active)
19,COc1cccc(-c2sc3ccc(OC)cc3c2-c2cc(F)cc(OC)c2)c1,11.2 µM (active)
20,COc1cccc(NC(=O)c2nc(S(C)(=O)=O)ncc2Cl)c1,inactive
21,CCSc1nnc(N2C(=O)c3ccc(C(=O)c4ccc(C(=O)O)cc4)cc3C2=O)s1,inactive
22,CCOc1ccccc1Nc1nnc(SC(C)C(=O)Nc2nc(-c3ccccc3)cs2)s1 (stereo unspecified),14.1 µM (active)
23,COc1ccc(C2c3c(ncn(CCCN4CCOCC4)c3=N)Oc3ccc4ccccc4c32)cc1OC (stereo unspecified),5.01 µM (active)

row,SMILES,Potency
1,COc1ccc(-c2cc(CNC(=O)CCl)on2)cc1,1.58 µM (active)
2,Cc1[nH]c2ccccc2c1/C=N/NC(=O)CNC(=O)Cc1ccccc1,inactive
3,Fc1ccc2cnc(-c3ccccc3)c(-c3ccc(C(F)(F)F)cc3)c2c1,15.8 µM (active)
4,COc1ccccc1-n1nnnc1S(=O)(=O)Cc1ccc(Cl)cc1,12.6 µM (active)
5,CCOc1ccccc1C(=O)NCC(=O)NCCc1ccc(S(N)(=O)=O)cc1,inactive
6,O=C(NCc1ccc(F)cc1)C1CCN(S(=O)(=O)c2ccc(Br)s2)CC1,12.6 µM (active)
7,CCC(C(=O)Nc1sc(C(N)=O)c(C)c1C(=O)OC)c1ccccc1 (stereo unspecified),12.6 µM (active)
8,Cc1c(O)ccc(C(=O)CN2CCN(Cc3ccc4c(c3)OCO4)CC2)c1O,14.1 µM (active)
9,CCOC(=O)C1CCN(c2cc3c(cc2NC(=O)c2ccccc2Cl)n(C)c(=O)n3C)CC1,11.2 µM (active)
10,Cc1c(C#N)c(NC(=O)CCl)n(Cc2ccccc2)c1C,7.08 µM (active)
11,Cc1ccc(-c2nc(-c3cccnc3)sc2CC(=O)Nc2ccc(C)c(Cl)c2)cc1,4.47 µM (active)
12,O=C(NC1CCCCC1)N1CCN(c2ccc([N+](=O)[O-])cc2)CC1,11.2 µM (active)
13,O=C(c1cccs1)N1N=C(c2ccccc2)CC1c1ccccc1O (stereo unspecified),3.55 µM (active)
14,O=C1CSC(c2cccnc2)N1CCc1ccccn1 (stereo unspecified),inactive
15,O=C(N/N=C/C(Cl)=C\c1ccccc1)c1cccs1,5.01 µM (active)
16,CC(C)(C)c1nc(SCC(=O)Nc2nc3c(s2)CCCC3)c2ccccc2n1,4.47 µM (active)
17,O=C(Cc1n[nH]c(=O)c2ccccc12)OCc1c(Cl)cccc1Cl,inactive
18,CC(NC(=O)c1cc2sccc2n1C)c1ccc2c(c1)OCCO2 (stereo unspecified),inactive
19,Cc1ccc(-n2ncc3c2CC(C)(C)CC3NC(=O)c2c(C)noc2C)cc1 (stereo unspecified),11.2 µM (active)
20,CO[C@H](C(=O)[C@@H](O)[C@@H](C)O)C1Cc2cc3cc(O[C@H]4C[C@@H](O[C@H]5C[C@@H](O)[C@H](O)[C@@H](C)O5)[C@@H](O)[C@@H](C)O4)c(C)c(O)c3c(O)c2C(=O)[C@H]1O[C@H]1C[C@@H](O[C@H]2C[C@@H](O[C@H]3C[C@](C)(O)[C@H](O)[C@@H](C)O3)[C@H](O)[C@@H](C)O2)[C@H](O)[C@@H](C)O1 (stereo partly specified),0.562 µM (active)
21,O=C(NCc1ccccn1)Nc1cc(Cl)ccc1Cl,5.01 µM (active)
22,CC1CCCC(NC(=O)c2cc(-c3ccncc3)nc3ccccc23)C1C (stereo unspecified),11.2 µM (active)
